# Laboratory results taken from PubChem BioAssay (EPA / NIEHS).
# The source made the active and inactive calls. How the source made its calls: active means hit-call score of the fitted dose curve at least 0.9, where 1 is the maximum; inactive means score below 0.9.
# Legend:
# [1] = read-out: Macrophage colony-stimulating factor (MCSF), CSF1 (gene 1435); experiment: BSK_hDFCGF_MCSF: BioMAP Diversity Plus: hDFCGF Assay for Macrophage colony-stimulating factor (MCSF) Biomarker Activity (AID 2283060); conditions: primary human foreskin fibroblasts; actives raise or lower the signal
# How it was run: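 Primary human foreskin fibroblasts dosed with chemical; 24 h later, M-CSF quantified by ELISA; curves fitted in both directions vs DMSO negative control.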
# [2] = BSK_hDFCGF_SRB: Viability Assessment in the BioMAP Diversity Plus: hDFCGF Assay (AID 2283061); conditions: primary human foreskin fibroblasts;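 further: cells exposed to compound for 24 h before the read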
# How it was run: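 Readout is SRB absorbance at 560 nm, reflecting total protein in parallel cultures of human foreskin fibroblasts harvested 24 h after chemical dosing. Activity was fitted bidirectionally relative to DMSO.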
# [3] = read-out: TIMP metallopeptidase inhibitor 1 (TIMP1), TIMP1 (gene 7076); experiment: BSK_hDFCGF_TIMP1: BioMAP Diversity Plus: hDFCGF Assay for TIMP metallopeptidase inhibitor 1 (TIMP1) Biomarker Activity (AID 2283062); conditions: primary human foreskin fibroblasts; actives raise or lower the signal
# How it was run: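 Human skin fibroblasts (primary), hDFCGF system; compound exposure 24 h; TIMP-1 by ELISA; bidirectional fit vs DMSO negative control; overt cytotoxicity by SRB in parallel wells.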
# [4] = read-out: Monokine induced gamma interferon (MIG), CXCL9 (gene 4283); experiment: BSK_hDFCGF_MIG: BioMAP Diversity Plus: hDFCGF Assay for Monokine induced gamma interferon (MIG) Biomarker Activity (AID 2283063); conditions: primary human foreskin fibroblasts; actives raise or lower the signal
# How it was run: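 Chemicals were added to primary human foreskin fibroblast cultures, which were sampled 24 h later. MIG levels were then quantified by ELISA and responses fitted in both directions relative to DMSO.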
# [5] = read-out: Matrix Metallopeptidase 1 (MMP1), MMP1 (gene 4312); experiment: BSK_hDFCGF_MMP1: BioMAP Diversity Plus: hDFCGF Assay for Matrix Metallopeptidase 1 (MMP1) Biomarker Activity (AID 2283064); conditions: primary human foreskin fibroblasts; actives raise or lower the signal
# How it was run: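 Primary human foreskin fibroblasts exposed to chemicals for 24 h; MMP1 measured by ELISA. Cytotoxicity tracked by SRB staining in parallel cultures; bidirectional fit relative to DMSO.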
# [6] = read-out: Vascular cell adhesion molecule 1 (VCAM1), VCAM1 (gene 7412); experiment: BSK_hDFCGF_VCAM1: BioMAP Diversity Plus: hDFCGF Assay for Vascular cell adhesion molecule 1 (VCAM1) Biomarker Activity (AID 2283065); conditions: primary human foreskin fibroblasts; actives raise or lower the signal
# How it was run: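 Human foreskin fibroblast primary cells, chemical exposure 24 h; VCAM-1 by ELISA; bidirectional fit, DMSO = negative control/baseline.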
# [7] = read-out: Plasminogen activator inhibitor-1 (PAI1), SERPINE1 (gene 5054); experiment: BSK_hDFCGF_PAI1: BioMAP Diversity Plus: hDFCGF Assay for Plasminogen activator inhibitor-1 (PAI1) Biomarker Activity (AID 2283066); conditions: primary human foreskin fibroblasts; actives raise or lower the signal
# How it was run: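 PAI-1 levels, determined by ELISA, served as the endpoint in human foreskin fibroblast cultures exposed to compound for 24 h, with DMSO as baseline.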
# [8] = read-out: Intercellular Adhesion Molecule 1 (ICAM1), ICAM1 (gene 3383); experiment: BSK_KF3CT_ICAM1: BioMAP Diversity Plus: KF3CT Assay for Intercellular Adhesion Molecule 1 (ICAM1) Biomarker Activity (AID 2283067); conditions: primary human keratinocytes with fibroblasts; actives raise or lower the signal
# How it was run: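 ICAM-1 levels are measured by ELISA 24 h after dosing a primary human co-culture of keratinocytes and foreskin fibroblasts. Activity in either direction is fitted relative to DMSO vehicle.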
# [9] = read-out: Interferon-gamma inducible Protein 10 (IP10), CXCL10 (gene 3627); experiment: BSK_KF3CT_IP10: BioMAP Diversity Plus: KF3CT Assay for Interferon-gamma inducible Protein 10 (IP10) Biomarker Activity (AID 2283068); conditions: primary human keratinocytes with fibroblasts; actives raise or lower the signal
# How it was run: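 ELISA read-out of IP-10 after 24 h chemical dosing of human skin primary co-culture (keratinocytes, foreskin fibroblasts). Gain or loss of signal relative to DMSO, bidirectional curve fit.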
# [10] = read-out: Interleukin-1 alpha (IL1a), IL1A (gene 3552); experiment: BSK_KF3CT_IL1a: BioMAP Diversity Plus: KF3CT Assay for Interleukin-1 alpha (IL1a) Biomarker Activity (AID 2283070); conditions: primary human keratinocytes with fibroblasts; actives raise or lower the signal
# How it was run: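 Primary human keratinocyte plus foreskin fibroblast co-culture, dosed and measured at 24 h in 96-well plates. IL-1a level quantified by ELISA; bidirectional fit relative to DMSO.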
# [11] = read-out: TIMP metallopeptidase inhibitor 2 (TIMP2), TIMP2 (gene 7077); experiment: BSK_KF3CT_TIMP2: BioMAP Diversity Plus: KF3CT Assay for TIMP metallopeptidase inhibitor 2 (TIMP2) Biomarker Activity (AID 2283071); conditions: primary human keratinocytes with fibroblasts; actives raise or lower the signal
# How it was run: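 Keratinocyte–fibroblast co-culture, 24 h exposure; TIMP-2 ELISA, DMSO-normalised bidirectional fit. Parallel SRB (0.1%, TCA-fixed, 560 nm) total-protein staining gauges cytotoxicity.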
# [12] = read-out: Transforming growth factor beta 1 (TGFb1), TGFB1 (gene 7040); experiment: BSK_KF3CT_TGFb1: BioMAP Diversity Plus: KF3CT Assay for Transforming growth factor beta 1 (TGFb1) Biomarker Activity (AID 2283072); conditions: primary human keratinocytes with fibroblasts; actives raise or lower the signal
# How it was run: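 Signal changes in either direction, relative to DMSO, define activity here. TGF-b1 is read by ELISA from a human keratinocyte-fibroblast co-culture 24 h post-dose.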
# [13] = read-out: C-C motif chemokine 2 (Homo sapiens) (UniProt P13500); experiment: BSK_KF3CT_MCP1: BioMAP Diversity Plus: KF3CT Assay for Monocyte Chemoattractant Protein 1 (MCP1/CCL2) Biomarker Activity (AID 2283073); conditions: primary human keratinocytes with fibroblasts; actives raise or lower the signal
# How it was run: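 ELISA readout of MCP-1 after 24 h chemical dosing of a human skin primary co-culture of keratinocytes and foreskin fibroblasts. Activity was fitted in both directions against DMSO.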
# [14] = read-out: Matrix Metallopeptidase 9 (MMP9), MMP9 (gene 4318); experiment: BSK_KF3CT_MMP9: BioMAP Diversity Plus: KF3CT Assay for Matrix Metallopeptidase 9 (MMP9) Biomarker Activity (AID 2283074); conditions: primary human keratinocytes with fibroblasts; actives raise or lower the signal;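 on AC50: MMP9 protein level quantified by ELISA in the co-culture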
# How it was run: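 Human keratinocyte and foreskin fibroblast co-culture exposed to chemicals for 24 h; MMP9 biomarker measured by ELISA, bidirectional fitting relative to DMSO; cytotoxicity tracked by SRB total protein staining in parallel cultures.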
# [15] = read-out: urokinase plasminogen activator (uPA), PLAU (gene 5328); experiment: BSK_KF3CT_uPA: BioMAP Diversity Plus: KF3CT Assay for urokinase plasminogen activator (uPA) Biomarker Activity (AID 2283075); conditions: primary human keratinocytes with fibroblasts; actives raise or lower the signal
# How it was run: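 Primary human keratinocyte/foreskin fibroblast co-culture exposed to chemical; uPA measured by ELISA at 24 h. Bidirectional fit versus DMSO, with parallel SRB total-protein staining for cytotoxicity.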
# [16] = read-out: CD40, CD40 (gene 958); experiment: BSK_LPS_CD40: BioMAP Diversity Plus: LPS Assay for CD40 Biomarker Activity (AID 2283076); conditions: primary human HUVEC with PBMC; actives raise or lower the signal
# How it was run: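 Cells were dosed, incubated 24 h, then assayed for CD40 by ELISA. Gain or loss of signal was analysed relative to DMSO controls. The culture paired human umbilical vein endothelium with peripheral blood mononuclear cells.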
# [17] = read-out: E-selectin (Homo sapiens) (UniProt P16581); experiment: BSK_LPS_Eselectin: BioMAP Diversity Plus: LPS Assay for Eselectin Biomarker Activity (AID 2283077); conditions: primary human HUVEC with PBMC; actives raise or lower the signal
# How it was run: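 Primary human vascular co-culture (endothelium plus PBMC) was dosed with chemical, then E-selectin quantified by ELISA at 24 h. Endpoint values derive from bidirectional curve fitting relative to DMSO.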
# [18] = read-out: Interleukin-8 (IL8), CXCL8 (gene 3576); experiment: BSK_LPS_IL8: BioMAP Diversity Plus: LPS Assay for Interleukin-8 (IL8) Biomarker Activity (AID 2283078); conditions: primary human HUVEC with PBMC; actives raise or lower the signal
# How it was run: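 Readout is IL-8 by ELISA, taken 24 h after compounds were added to LPS-stimulated endothelial/PBMC co-cultures. Both increases and decreases relative to DMSO control were scored through bidirectional fitting.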
# [19] = BSK_LPS_SRB: Viability Assessment in the BioMAP Diversity Plus: LPS Assay (AID 2283079); conditions: primary human HUVEC with PBMC;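 further: total protein by sulforhodamine B absorbance as a cytotoxicity measure; measured one day after compound addition; fitted in both directions against DMSO so loss or gain of signal counts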
# How it was run: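 Readout is SRB absorbance at 560 nm (0.1% stain, TCA-fixed parallel cultures) as a total-protein cytotoxicity measure. Cells: primary human umbilical vein endothelium plus peripheral blood mononuclear cells, 24 h after chemical exposure; DMSO served as baseline.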
# Sequence of E-selectin (Homo sapiens) (P16581 whole entry, looked up): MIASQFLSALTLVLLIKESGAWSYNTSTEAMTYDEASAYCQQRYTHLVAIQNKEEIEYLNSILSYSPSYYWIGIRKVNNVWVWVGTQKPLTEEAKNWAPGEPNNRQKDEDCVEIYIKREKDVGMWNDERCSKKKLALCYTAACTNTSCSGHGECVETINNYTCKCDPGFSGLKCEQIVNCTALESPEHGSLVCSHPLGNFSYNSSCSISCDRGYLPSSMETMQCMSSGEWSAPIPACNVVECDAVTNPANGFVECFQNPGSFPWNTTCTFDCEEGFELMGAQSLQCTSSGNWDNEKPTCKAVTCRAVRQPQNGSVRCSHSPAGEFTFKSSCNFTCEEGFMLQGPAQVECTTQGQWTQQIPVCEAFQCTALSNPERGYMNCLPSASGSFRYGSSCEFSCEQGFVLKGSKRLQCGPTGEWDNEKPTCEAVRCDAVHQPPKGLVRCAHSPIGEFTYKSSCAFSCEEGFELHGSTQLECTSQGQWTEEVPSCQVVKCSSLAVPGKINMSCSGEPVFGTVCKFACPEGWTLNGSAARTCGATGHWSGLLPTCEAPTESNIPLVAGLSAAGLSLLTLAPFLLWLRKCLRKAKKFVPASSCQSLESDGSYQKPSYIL
compound,measurement,setting,value
O=C1c2ccccc2C(=O)N1SC(Cl)(Cl)Cl,AC50,[1],26 µM (active)
same,AC50,[2],33.1 µM (active)
same,outcome,[3],inactive
same,AC50,[4],18.3 µM (active)
same,outcome,[5],inactive
same,outcome,[6],inactive
same,outcome,[7],inactive
same,outcome,[8],inactive
same,AC50,[9],26.8 µM (active)
same,outcome,[10],inactive
same,outcome,[11],inactive
same,outcome,[12],inactive
same,outcome,[13],inactive
same,outcome,[14],inactive
same,outcome,[15],inactive
same,outcome,[16],inactive
same,outcome,[17],inactive
same,outcome,[18],inactive
same,AC50,[19],0.303 µM (active)
C#CCN1C(=O)COc2cc(F)c(N3C(=O)C4=C(CCCC4)C3=O)cc21,outcome,[1],inactive
same,outcome,[2],inactive
same,outcome,[3],inactive
same,outcome,[4],inactive
same,outcome,[5],inactive
same,outcome,[6],inactive
same,outcome,[7],inactive
same,outcome,[8],inactive
same,outcome,[9],inactive
same,outcome,[10],inactive
same,outcome,[11],inactive
same,outcome,[12],inactive
same,outcome,[13],inactive
same,outcome,[14],inactive
same,outcome,[15],inactive
same,outcome,[16],inactive
same,outcome,[17],inactive
same,outcome,[18],inactive
same,outcome,[19],inactive
CCOc1nc(NC)nc(NC(=O)NS(=O)(=O)c2ccccc2C(=O)OC)n1,outcome,[1],inactive
same,outcome,[2],inactive
same,AC50,[3],25.5 µM (active)
same,outcome,[4],inactive
same,AC50,[5],20 µM (active)
same,outcome,[6],inactive
same,AC50,[7],5.36 µM (active)
same,outcome,[8],inactive
same,AC50,[9],20 µM (active)
same,outcome,[10],inactive
same,outcome,[11],inactive
same,outcome,[12],inactive
same,outcome,[13],inactive
same,AC50,[14],30.4 µM (active)
same,AC50,[15],37 µM (active)
same,outcome,[16],inactive
same,outcome,[17],inactive
same,outcome,[18],inactive
same,outcome,[19],inactive
COP(=O)(OC)OC=C(Cl)Cl,outcome,[1],inactive
same,outcome,[2],inactive
same,outcome,[3],inactive
same,outcome,[4],inactive
same,outcome,[5],inactive
same,outcome,[6],inactive
same,outcome,[7],inactive
same,outcome,[8],inactive
same,outcome,[9],inactive
same,outcome,[10],inactive
same,outcome,[11],inactive
same,outcome,[12],inactive
same,outcome,[13],inactive
same,outcome,[14],inactive
same,outcome,[15],inactive
same,AC50,[16],27.3 µM (active)
same,outcome,[17],inactive
same,outcome,[18],inactive
same,outcome,[19],inactive
O=C(O)CCCOc1ccc(Cl)cc1Cl,outcome,[1],inactive
same,outcome,[2],inactive
same,outcome,[3],inactive
same,outcome,[4],inactive
same,outcome,[5],inactive
same,outcome,[6],inactive
same,outcome,[7],inactive
same,outcome,[8],inactive
same,AC50,[9],23.6 µM (active)
same,outcome,[10],inactive
same,outcome,[11],inactive
same,outcome,[12],inactive
same,outcome,[13],inactive
same,outcome,[14],inactive
same,outcome,[15],inactive
same,outcome,[16],inactive
same,outcome,[17],inactive
same,outcome,[18],inactive
same,outcome,[19],inactive
